Compounds without any hit were thinned out: in the full panel of roughly 79,000, 15% have a hit. Active and inactive are the calls of the source. Cut-off read from the data, not from the text of the source: active = growth inhibition above about 70%; inactive = the rest.
Tests used:
[1] = NCI Yeast Anticancer Drug Screen. Data for the rad52 strain (AID 147);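 note: 0% = growth of vehicle-treated control cultures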; details: S. cerevisiae rad52 mutant growth inhibition, active compounds read high
In short: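 Screen used a yeast mutant impaired in DNA repair. After compound exposure, growth was measured. Values reflect inhibition compared with vehicle-treated cells.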

[2] = NCI Yeast Anticancer Drug Screen. Data for the wt1 strain (AID 149);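 note: 0% = growth of vehicle-treated wt1 cultures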; details: S. cerevisiae wt1 strain (SPY 50644) growth inhibition, active compounds read high
In short: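 Readout: yeast growth inhibition, normalised to vehicle controls, in the wt1 strain exposed to test compounds.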

[3] = NCI Yeast Anticancer Drug Screen. Data for the rad50EPP+ strain (AID 151);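 note: 0% = growth of vehicle-treated control cultures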; details: S. cerevisiae rad50 mutant strain, active compounds read high
In short: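 Exposing the rad50EPP+ strain to each compound, growth was compared with vehicle-only cultures to give inhibition.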

[4] = NCI Yeast Anticancer Drug Screen. Data for the mgt1 strain (AID 153); details: S. cerevisiae mgt1 mutant growth inhibition, active compounds read high
In short: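 Genetically defined yeast (mgt1) treated with compound; inhibition of growth expressed against vehicle-treated controls.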

[5] = NCI Yeast Anticancer Drug Screen. Data for the rad50 strain (AID 155);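 note: 0% = growth of vehicle-only cultures of the same strain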; details: S. cerevisiae rad50 strain growth inhibition, active compounds read high
In short: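 Compounds were tested on a yeast strain with an engineered DNA damage repair alteration; the reported value is growth inhibition normalised to vehicle treatment.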

[6] = NCI Yeast Anticancer Drug Screen. Data for the mec2-1 strain (AID 157); details: S. cerevisiae mec2-1 strain, active compounds read high
In short: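 Readout is yeast growth inhibition, normalised to vehicle-treated controls, in the mec2-1 strain exposed to compound.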

[7] = NCI Yeast Anticancer Drug Screen. Data for the rad14 strain (AID 159);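 note: 0% = growth of vehicle-treated control cultures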; details: S. cerevisiae rad14 strain growth inhibition, active compounds read high
In short: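 Compound-treated yeast with a defined DNA-repair lesion; growth inhibition normalised to vehicle-treated cultures.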

[8] = NCI Yeast Anticancer Drug Screen. Data for the sgs1 mgt1 strain (AID 161);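 note: 0% = growth of cultures given vehicle only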; details: S. cerevisiae sgs1 mgt1 strain, active compounds read high
In short: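 Percent growth inhibition was derived by comparing compound-exposed mutant yeast with vehicle-exposed cultures. The strain carries alterations in DNA damage repair.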

[9] = NCI Yeast Anticancer Drug Screen. Data for the CLN2oe strain (AID 163);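 note: 0% = growth of vehicle-only control cultures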; details: S. cerevisiae CLN2oe strain, active compounds read high
In short: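 Values reflect how much compound exposure reduced yeast growth, referenced to vehicle-exposed cells. Assay organism is a strain with a defined genetic change affecting cell-cycle control.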

[10] = NCI Yeast Anticancer Drug Screen. Data for the cln2 rad14 strain (AID 165);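 note: 0% = growth equal to vehicle treated cultures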; details: S. cerevisiae cln2 rad14 strain, active compounds read high
In short: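 Relative to vehicle controls, growth inhibition of compound-treated cln2 rad14 yeast was recorded.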

[11] = NCI Yeast Anticancer Drug Screen. Data for the bub3 strain (AID 167); details: S. cerevisiae bub3 mutant strain, active compounds read high
In short: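 Growth of a checkpoint-deficient yeast mutant is measured after compound exposure. Values represent inhibition relative to vehicle.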

[12] = NCI Yeast Anticancer Drug Screen. Data for the wt2 strain (AID 169);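 note: 0% = growth of vehicle-treated yeast cultures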; details: S. cerevisiae wt2 strain growth inhibition, active compounds read high
In short: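 Values express reduction in yeast growth under compound treatment, referenced to vehicle-treated cells.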

[13] = NCI Yeast Anticancer Drug Screen. Data for the mlh1 strain (AID 171);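 note: 0% = growth of vehicle-treated control cultures of the same strain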; details: S. cerevisiae mlh1 strain growth inhibition, active compounds read high
In short: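 Steps: expose the defined-mutant yeast strain to compound; expose a parallel culture to vehicle; measure growth; express compound effect as inhibition relative to the vehicle culture.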

[14] = NCI Yeast Anticancer Drug Screen. Data for the sgs1 strain (AID 173);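 note: 0% = growth of vehicle-only control cultures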; details: S. cerevisiae sgs1 mutant, active compounds read high
In short: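 Treat defined-mutant yeast with compound; measure growth; calculate inhibition relative to vehicle-treated cells.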

[15] = NCI Yeast Anticancer Drug Screen. Data for the mlh1 rad18 strain (AID 175); details: S. cerevisiae mlh1 rad18 strain growth inhibition, active compounds read high
In short: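 Test agents were incubated with a yeast strain of defined genotype (DNA damage repair defect). Inhibition of growth was derived by comparison with vehicle-exposed cultures.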

[16] = NCI Yeast Anticancer Drug Screen. Data for the rad18 strain (AID 177); details: S. cerevisiae rad18 mutant growth inhibition, active compounds read high
In short: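 A genetically defined yeast mutant impaired in DNA damage repair was treated with test compounds, then its growth was measured against cultures receiving vehicle alone.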

[17] = at 5.0 µM (retest, dose inferred, filed as 0.5)
[18] = at 50.0 µM (retest, dose inferred, filed as 5.0)

Measured: growth inhibition

Cc1cccc(C(C)(C)C)c1NC(=O)C(C#N)C1=C(Cl)C(=O)c2ccccc2C1=O (stereo unspecified)
inactive: [1]; at 1.2 µM 6% | [1]; at 3.7 µM 36% | [1]; at 11.0 µM 52% | [2]; at 1.2 µM -10% | [2]; at 3.7 µM 10% | [2]; at 11.0 µM 21% | [3]; at 1.2 µM 14% | [3]; at 3.7 µM 67% | [4]; at 1.2 µM 19% | [4]; at 3.7 µM 32% | [4]; at 11.0 µM 49% | [5]; at 1.2 µM 4% | [5]; at 3.7 µM 24% | [5]; [17] -1% | [6]; at 1.2 µM 14% | [6]; at 3.7 µM 46% | [6]; [17] -4% | [7]; at 1.2 µM 4% | [7]; at 3.7 µM 16% | [8]; [17] 46% | [9]; at 1.2 µM 4% | [9]; at 3.7 µM 30% | [9]; at 11.0 µM 58% | [10]; [17] 19% | [11]; at 1.2 µM 14% | [11]; at 3.7 µM 11% | [11]; [17] 39% | [12]; at 1.2 µM -21% | [12]; at 3.7 µM 6% | [13]; at 1.2 µM 17% | [13]; at 3.7 µM 22% | [13]; at 11.0 µM 56% | [14]; at 1.2 µM -2% | [14]; at 3.7 µM 9% | [14]; at 11.0 µM 45% | [15]; [17] 11% | [16]; at 1.2 µM -6% | [16]; at 3.7 µM 34% | [16]; at 11.0 µM 59%
active: [1]; at 33.0 µM 97% | [1]; at 100.0 µM 98% | [2]; at 33.0 µM 98% | [2]; at 100.0 µM 98% | [3]; at 11.0 µM 99% | [3]; at 33.0 µM 99% | [3]; at 100.0 µM 98% | [4]; at 33.0 µM 98% | [4]; at 100.0 µM 97% | [5]; at 11.0 µM 70% | [5]; at 33.0 µM 98% | [5]; [18] 97% | [5]; at 50.0 µM 91% | [5]; at 100.0 µM 96% | [6]; at 11.0 µM 95% | [6]; at 33.0 µM 95% | [6]; [18] 98% | [6]; at 50.0 µM 90.5% | [6]; at 100.0 µM 97% | [7]; at 11.0 µM 76% | [7]; at 33.0 µM 98% | [7]; at 100.0 µM 97% | [8]; [18] 98% | [8]; at 50.0 µM 89.5% | [9]; at 33.0 µM 98% | [9]; at 100.0 µM 98% | [10]; [18] 97% | [10]; at 50.0 µM 88.7% | [11]; at 11.0 µM 76% | [11]; at 33.0 µM 98% | [11]; [18] 98% | [11]; at 50.0 µM 92.3% | [11]; at 100.0 µM 96% | [12]; at 11.0 µM 74% | [12]; at 33.0 µM 97% | [12]; at 100.0 µM 94% | [13]; at 33.0 µM 99% | [13]; at 100.0 µM 98% | [14]; at 33.0 µM 98% | [14]; at 100.0 µM 97% | [15]; [18] 97% | [15]; at 50.0 µM 89.5% | [16]; at 33.0 µM 98% | [16]; at 100.0 µM 97%

CN(C)CCNc1ccc2ncnc3c2c1C(=O)c1ccccc1-3
inactive: [2]; at 1.2 µM 7% | [2]; at 3.7 µM 8% | [2]; at 11.0 µM 15% | [2]; at 33.0 µM 28% | [2]; at 100.0 µM 34% | [4]; at 1.2 µM 2% | [4]; at 3.7 µM 6% | [4]; at 11.0 µM 22% | [4]; at 33.0 µM 25% | [4]; at 100.0 µM 38% | [6]; at 1.2 µM 22% | [6]; at 3.7 µM 21% | [6]; [17] 15% | [6]; at 11.0 µM 32% | [6]; at 33.0 µM 45% | [6]; [18] 48% | [6]; at 50.0 µM 68.6% | [6]; at 100.0 µM 53% | [7]; at 1.2 µM 16% | [7]; at 3.7 µM 15% | [7]; at 11.0 µM 20% | [7]; at 33.0 µM 37% | [7]; at 100.0 µM 44% | [8]; [17] -21% | [8]; [18] 56% | [9]; at 1.2 µM 5% | [9]; at 3.7 µM 8% | [9]; at 11.0 µM 26% | [9]; at 33.0 µM 59% | [10]; [17] 2% | [10]; [18] 51% | [10]; at 50.0 µM 66.9% | [11]; at 1.2 µM -8% | [11]; at 3.7 µM -2% | [11]; [17] 33% | [11]; at 11.0 µM 11% | [11]; at 33.0 µM 21% | [11]; [18] 31% | [11]; at 100.0 µM 36% | [12]; at 1.2 µM 8% | [12]; at 3.7 µM 10% | [12]; at 11.0 µM 20% | [12]; at 33.0 µM 49% | [12]; at 100.0 µM 56% | [13]; at 1.2 µM 10% | [13]; at 3.7 µM 14% | [13]; at 11.0 µM 28% | [13]; at 33.0 µM 41% | [13]; at 100.0 µM 46% | [14]; at 1.2 µM 9% | [14]; at 3.7 µM 8% | [14]; at 11.0 µM 24% | [14]; at 33.0 µM 54% | [14]; at 100.0 µM 61% | [15]; [17] -13% | [15]; at 50.0 µM 65.5% | [16]; at 1.2 µM 11% | [16]; at 3.7 µM 12% | [16]; at 11.0 µM 25% | [16]; at 33.0 µM 61%
active: [1]; at 1.2 µM 95% | [1]; at 3.7 µM 94% | [1]; at 11.0 µM 96% | [1]; at 33.0 µM 97% | [1]; at 100.0 µM 96% | [3]; at 1.2 µM 90% | [3]; at 3.7 µM 90% | [3]; at 11.0 µM 93% | [3]; at 33.0 µM 95% | [3]; at 100.0 µM 95% | [5]; at 1.2 µM 94% | [5]; at 3.7 µM 95% | [5]; [17] 84% | [5]; at 11.0 µM 96% | [5]; at 33.0 µM 96% | [5]; [18] 97% | [5]; at 50.0 µM 76% | [5]; at 100.0 µM 96% | [8]; at 50.0 µM 77.4% | [9]; at 100.0 µM 74% | [11]; at 50.0 µM 74.2% | [15]; [18] 81% | [16]; at 100.0 µM 75%

CC(C)CN(CC(C)C)C(=O)c1ccc(Cl)c(Cl)c1
inactive: [1]; at 1.2 µM -4% | [1]; at 3.7 µM 0% | [1]; at 11.0 µM 6% | [2]; at 1.2 µM -3% | [2]; at 3.7 µM -3% | [2]; at 11.0 µM -3% | [2]; at 33.0 µM 63% | [3]; at 1.2 µM -2% | [3]; at 3.7 µM 0% | [3]; at 11.0 µM 2% | [3]; at 33.0 µM 6% | [3]; at 100.0 µM 3% | [4]; at 1.2 µM 2% | [4]; at 3.7 µM 2% | [4]; at 11.0 µM 1% | [4]; at 33.0 µM 21% | [5]; at 1.2 µM -2% | [5]; at 3.7 µM 4% | [5]; [17] -10% | [5]; at 11.0 µM 6% | [6]; at 1.2 µM -1% | [6]; at 3.7 µM 1% | [6]; [17] 6% | [6]; at 11.0 µM 0% | [7]; at 1.2 µM -2% | [7]; at 3.7 µM -1% | [7]; at 11.0 µM 9% | [7]; at 33.0 µM 31% | [8]; [17] -3% | [9]; at 1.2 µM 2% | [9]; at 3.7 µM 9% | [9]; at 11.0 µM 14% | [9]; at 33.0 µM 41% | [10]; [17] -29% | [10]; [18] 50% | [11]; at 1.2 µM 4% | [11]; at 3.7 µM 3% | [11]; [17] -18% | [11]; at 11.0 µM 8% | [11]; at 33.0 µM 25% | [11]; [18] 22%
active: [1]; at 33.0 µM 82% | [1]; at 100.0 µM 98% | [2]; at 100.0 µM 98% | [4]; at 100.0 µM 98% | [5]; at 33.0 µM 85% | [5]; [18] 94% | [5]; at 50.0 µM 94.7% | [5]; at 100.0 µM 99% | [6]; at 33.0 µM 82% | [6]; [18] 76% | [6]; at 50.0 µM 98% | [6]; at 100.0 µM 99% | [7]; at 100.0 µM 99% | [8]; [18] 83% | [8]; at 50.0 µM 95.8% | [9]; at 100.0 µM 99% | [10]; at 50.0 µM 93.2% | [11]; at 50.0 µM 83% | [11]; at 100.0 µM 99%

Source: PubChem BioAssay (NCI)
